For assay [1], the system named is PRMT1 (protein arginine N-methyltransferase 1). Description: PRMT1 binders on small-molecule microarrays, primary screen, biochemical, small-molecule microarray, 635 nm fluorescence (AID 1088).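 Further: binding of Prmt1 protein to compounds spotted on small-molecule microarray slides.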 As to conditions: small-molecule microarray binding, higher = more signal.
Assay [2] can be described thus: yeast growth modulation, basal conditions, primary screen, YJM789 clinical isolate, OD600, 24 h (AID 1089).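 Further: growth of clinical yeast isolate S. cerevisiae YJM 789 seeded 1000 cells per well; test concentration not given here.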 Conditions: S. cerevisiae YJM789 growth, higher = more signal, called active from +8 up or from −8 down.
Assay [3] can be described thus: fission yeast growth modulation, primary screen, strain 972, OD600, 24 h, no modulator (AID 1090).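 Further: basal condition with compound alone and no growth modifier present; test concentration not given here.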 Conditions: S. pombe 972 growth, higher = more signal, called active from +8 up or from −8 down.
Assay [4] in a line: S. cerevisiae growth modulation with rapamycin, primary screen, strain BY4716, OD600, 96 h (AID 1091). Further: test concentration not given here. Conditions: higher = more signal, called active from +8 up or from −8 down.
The target in assay [5] is Torsin-1A-interacting protein 2 (Homo sapiens) (UniProt Q8NFQ8). The assay can be described thus: LULL1 binders on small-molecule microarray, primary screen, cell lysate, human LULL1 lysate, 635/667 nm fluorescence (AID 1092).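 Further: probe is lysate of COS7 cells overexpressing human LULL1; score merges per-feature 667 nm fluorescence with signal-to-noise.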 Conditions: hLULL1 lysate binding, 635 nm fluorescence, higher = more signal.
Torsin-1A-interacting protein 2 (Homo sapiens), sequence (Q8NFQ8 whole entry, looked up): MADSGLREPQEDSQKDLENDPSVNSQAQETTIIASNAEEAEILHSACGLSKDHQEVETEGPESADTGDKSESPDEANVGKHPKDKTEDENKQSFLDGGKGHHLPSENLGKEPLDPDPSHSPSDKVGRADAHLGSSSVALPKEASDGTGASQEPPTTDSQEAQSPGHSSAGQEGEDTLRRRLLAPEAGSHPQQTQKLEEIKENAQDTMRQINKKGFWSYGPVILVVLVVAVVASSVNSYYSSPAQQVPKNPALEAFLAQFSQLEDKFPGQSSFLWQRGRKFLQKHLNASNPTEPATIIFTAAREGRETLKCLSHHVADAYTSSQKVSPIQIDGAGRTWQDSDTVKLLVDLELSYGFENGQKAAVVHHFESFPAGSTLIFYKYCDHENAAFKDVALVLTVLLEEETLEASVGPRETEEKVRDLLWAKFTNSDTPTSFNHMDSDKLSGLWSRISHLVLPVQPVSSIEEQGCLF
Assay [6] is described as follows: E. coli growth modulation, two-sided OD650, primary screen, E. coli filamentation project, strain DRC41, 24 h (AID 1093).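 Further: MC1000 strain lacking acrAB efflux and sulA so SOS filamentation is blocked; test concentration not given here.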 Conditions: OD650, 24 h, higher = more signal, called active from +8 up or from −8 down.
Assay [7] in a line: small-molecule microarray binders of probe aLefty2, primary screen, biochemical, biotinylated probe, 635/667 nm fluorescence (AID 1094).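 Further: score merges spot fluorescence near 667 nm with spot signal-to-noise ratio.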 Conditions: higher = more signal.
The subject of assay [8] is Noggin (protein binding on small-molecule microarray). Description: Noggin binders on small-molecule microarray, primary screen, biochemical, 635/667 nm fluorescence (AID 1095).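 Further: score merges 667 nm feature fluorescence with signal to noise over triplicate slides.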 Conditions: 635 nm fluorescence, higher = more signal.
Assay [9] addresses Neurogenic locus notch homolog protein 3 (Homo sapiens) (UniProt Q9UM47). The assay can be described thus: NOTCH3 binders on small-molecule microarray, primary screen, biochemical, 635/667 nm fluorescence (AID 1096). Conditions: NOTCH3 binding, 635 nm fluorescence, higher = more signal.
The nature of assay [10]: small-molecule microarray binders of probe aEGFR, primary screen, biochemical, biotinylated probe, 635/667 nm fluorescence (AID 1097).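 Further: probe is a biotinylated anti-EGFR antibody binding compounds printed on slides; score combines fluorescence near 667 nm and signal to noise of each spot.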 As to conditions: higher = more signal.
Assay [11] has as its system Plasmodium falciparum Sir2 (PF13_0152, Sir2A). The assay can be described thus: pfSir2 binders on small-molecule microarrays, primary screen, biochemical, small-molecule microarray, 635 nm fluorescence (AID 1098).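 Further: score merges spot fluorescence intensity with its signal-to-noise ratio.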 Conditions: small-molecule microarray binding, fluorescence 635 nm; higher = more signal.
Assay [12] can be described thus: small-molecule microarray binders of probe aDKK1, primary screen, biochemical, biotinylated probe, 635/667 nm fluorescence (AID 1099).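 Further: score merges 667nm spot fluorescence with signal to noise across triplicate slides; reference of the scale not given here.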 Conditions: higher = more signal.
A short description of assay [13]: small-molecule microarray binders of probe aCHRDL2, primary screen, biochemical, biotinylated probe, 635/667 nm fluorescence (AID 1100). As to conditions: higher = more signal.
The nature of assay [14]: splicing luciferase reporter signal modulators, primary screen, spliceosome inhibition project, cell-based, HEK293, splice +/- reporter (AID 1101).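 Further: HEK293 cells carrying a splicing-competent luciferase reporter gene; test concentration not given here.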 Conditions: luminescence, 24 h, higher = more signal, called active from +8 up or from −8 down.
Assay [15] addresses Fibroblast growth factor 10 (Homo sapiens) (UniProt O15520). Description: FGF10 binders on small-molecule microarrays, primary screen, biochemical, small-molecule microarray, 635 nm fluorescence (AID 1102). As to conditions: FGF10 binding, fluorescence 635 nm, higher = more signal.
Assay [16] concerns glycogen synthase kinase-3 (GSK3A per assay name; protocol says GSK3B). Description: GSK3 binders on small-molecule microarrays, primary screen, biochemical, small-molecule microarray, 635 nm fluorescence, GSK3A (AID 1103). Further: the record names both GSK3A and GSK3B. Conditions: small-molecule microarray binding, fluorescence 635 nm; higher = more signal.
The target in assay [17] is Epidermal growth factor receptor (Homo sapiens) (UniProt P00533). Description: EGFR binders on small-molecule microarrays, primary screen, biochemical, small-molecule microarray, 635 nm fluorescence (AID 1104).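 Further: score merges 667 nm emission intensity with spot signal to noise over triplicate slides.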 Conditions: EGFR binding, higher = more signal.
Epidermal growth factor receptor (Homo sapiens), sequence (P00533 whole entry, looked up): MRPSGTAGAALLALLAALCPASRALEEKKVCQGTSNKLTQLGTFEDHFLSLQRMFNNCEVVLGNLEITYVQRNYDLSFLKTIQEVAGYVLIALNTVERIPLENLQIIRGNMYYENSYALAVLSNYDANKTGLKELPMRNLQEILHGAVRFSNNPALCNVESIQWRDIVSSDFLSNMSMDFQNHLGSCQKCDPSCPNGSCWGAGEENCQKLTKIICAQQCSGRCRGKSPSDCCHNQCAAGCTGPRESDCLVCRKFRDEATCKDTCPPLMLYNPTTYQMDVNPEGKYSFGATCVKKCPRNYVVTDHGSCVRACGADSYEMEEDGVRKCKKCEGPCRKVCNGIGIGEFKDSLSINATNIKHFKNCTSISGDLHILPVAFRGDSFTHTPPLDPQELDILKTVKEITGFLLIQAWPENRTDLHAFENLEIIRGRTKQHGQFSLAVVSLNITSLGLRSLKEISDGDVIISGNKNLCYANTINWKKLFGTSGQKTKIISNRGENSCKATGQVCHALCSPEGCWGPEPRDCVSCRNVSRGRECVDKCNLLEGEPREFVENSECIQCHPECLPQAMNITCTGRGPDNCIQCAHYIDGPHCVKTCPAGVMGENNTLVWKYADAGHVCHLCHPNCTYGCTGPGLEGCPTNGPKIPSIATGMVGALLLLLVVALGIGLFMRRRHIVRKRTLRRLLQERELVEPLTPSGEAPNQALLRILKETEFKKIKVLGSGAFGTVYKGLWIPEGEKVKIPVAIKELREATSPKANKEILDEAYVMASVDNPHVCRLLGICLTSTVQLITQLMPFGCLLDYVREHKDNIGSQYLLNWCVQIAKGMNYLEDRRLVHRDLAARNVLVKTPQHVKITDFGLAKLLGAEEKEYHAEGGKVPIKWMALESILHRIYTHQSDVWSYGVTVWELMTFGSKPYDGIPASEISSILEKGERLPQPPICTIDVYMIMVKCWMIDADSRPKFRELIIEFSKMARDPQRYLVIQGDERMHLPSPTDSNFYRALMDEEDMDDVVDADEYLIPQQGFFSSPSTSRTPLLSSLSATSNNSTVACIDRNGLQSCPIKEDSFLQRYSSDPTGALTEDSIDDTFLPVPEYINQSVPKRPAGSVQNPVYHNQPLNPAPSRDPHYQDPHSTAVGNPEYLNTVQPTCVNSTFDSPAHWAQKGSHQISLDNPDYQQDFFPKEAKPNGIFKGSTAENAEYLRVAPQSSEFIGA
The target of assay [18] is Follistatin-related protein 3 (Homo sapiens) (UniProt O95633). Description: FSTL3 binders on small-molecule microarrays, primary screen, biochemical, small-molecule microarray, 635 nm fluorescence (AID 1105).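 Further: score merges emission near 667 nm and signal to noise per printed spot across three slides.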 As to conditions: FSTL3 binding, higher = more signal.
Follistatin-related protein 3 (Homo sapiens), sequence (O95633 whole entry, looked up): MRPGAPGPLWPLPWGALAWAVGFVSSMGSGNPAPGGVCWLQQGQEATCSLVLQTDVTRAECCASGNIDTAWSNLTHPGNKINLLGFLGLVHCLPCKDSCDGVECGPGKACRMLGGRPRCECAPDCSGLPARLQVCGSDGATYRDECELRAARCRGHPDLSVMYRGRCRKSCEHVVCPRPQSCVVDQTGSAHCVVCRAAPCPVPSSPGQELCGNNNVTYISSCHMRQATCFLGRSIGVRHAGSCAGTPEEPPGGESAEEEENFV
Assay [19] deals with Dickkopf-related protein 1 (Homo sapiens) (UniProt O94907). Description: DKK1 binders on small-molecule microarrays, primary screen, biochemical, small-molecule microarray, 635 nm fluorescence scan (AID 1106).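 Further: score merges emission near 667 nm with signal to noise over three replicate slides.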 Conditions: DKK1 binding, higher = more signal.
Dickkopf-related protein 1 (Homo sapiens), sequence (O94907 whole entry, looked up): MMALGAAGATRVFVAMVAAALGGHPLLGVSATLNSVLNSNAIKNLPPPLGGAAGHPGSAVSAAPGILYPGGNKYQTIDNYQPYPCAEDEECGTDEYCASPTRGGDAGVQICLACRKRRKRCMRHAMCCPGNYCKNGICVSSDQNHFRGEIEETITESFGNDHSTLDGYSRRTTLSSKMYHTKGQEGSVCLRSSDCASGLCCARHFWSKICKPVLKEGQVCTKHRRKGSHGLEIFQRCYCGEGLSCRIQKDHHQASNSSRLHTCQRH
Assay [20] deals with Inhibin beta A chain (activin A). The assay can be described thus: INHBA (activin A) binders on microarrays, primary screen, biochemical, small-molecule microarray, 635 nm fluorescence scan (AID 1107).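 Further: mouse activin A protein probed at 4.33 µg/mL on printed slides; score merges bound-protein fluorescence near 667 nm with spot signal-to-noise.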 Conditions: small-molecule microarray binding, higher = more signal.

Data on nine molecules can be found in PubChem BioAssay.

Structures are written as SMILES. Active and inactive are the calls of the source.

Neurogenic locus notch homolog protein 3 (Homo sapiens), sequence (Q9UM47 whole entry, looked up): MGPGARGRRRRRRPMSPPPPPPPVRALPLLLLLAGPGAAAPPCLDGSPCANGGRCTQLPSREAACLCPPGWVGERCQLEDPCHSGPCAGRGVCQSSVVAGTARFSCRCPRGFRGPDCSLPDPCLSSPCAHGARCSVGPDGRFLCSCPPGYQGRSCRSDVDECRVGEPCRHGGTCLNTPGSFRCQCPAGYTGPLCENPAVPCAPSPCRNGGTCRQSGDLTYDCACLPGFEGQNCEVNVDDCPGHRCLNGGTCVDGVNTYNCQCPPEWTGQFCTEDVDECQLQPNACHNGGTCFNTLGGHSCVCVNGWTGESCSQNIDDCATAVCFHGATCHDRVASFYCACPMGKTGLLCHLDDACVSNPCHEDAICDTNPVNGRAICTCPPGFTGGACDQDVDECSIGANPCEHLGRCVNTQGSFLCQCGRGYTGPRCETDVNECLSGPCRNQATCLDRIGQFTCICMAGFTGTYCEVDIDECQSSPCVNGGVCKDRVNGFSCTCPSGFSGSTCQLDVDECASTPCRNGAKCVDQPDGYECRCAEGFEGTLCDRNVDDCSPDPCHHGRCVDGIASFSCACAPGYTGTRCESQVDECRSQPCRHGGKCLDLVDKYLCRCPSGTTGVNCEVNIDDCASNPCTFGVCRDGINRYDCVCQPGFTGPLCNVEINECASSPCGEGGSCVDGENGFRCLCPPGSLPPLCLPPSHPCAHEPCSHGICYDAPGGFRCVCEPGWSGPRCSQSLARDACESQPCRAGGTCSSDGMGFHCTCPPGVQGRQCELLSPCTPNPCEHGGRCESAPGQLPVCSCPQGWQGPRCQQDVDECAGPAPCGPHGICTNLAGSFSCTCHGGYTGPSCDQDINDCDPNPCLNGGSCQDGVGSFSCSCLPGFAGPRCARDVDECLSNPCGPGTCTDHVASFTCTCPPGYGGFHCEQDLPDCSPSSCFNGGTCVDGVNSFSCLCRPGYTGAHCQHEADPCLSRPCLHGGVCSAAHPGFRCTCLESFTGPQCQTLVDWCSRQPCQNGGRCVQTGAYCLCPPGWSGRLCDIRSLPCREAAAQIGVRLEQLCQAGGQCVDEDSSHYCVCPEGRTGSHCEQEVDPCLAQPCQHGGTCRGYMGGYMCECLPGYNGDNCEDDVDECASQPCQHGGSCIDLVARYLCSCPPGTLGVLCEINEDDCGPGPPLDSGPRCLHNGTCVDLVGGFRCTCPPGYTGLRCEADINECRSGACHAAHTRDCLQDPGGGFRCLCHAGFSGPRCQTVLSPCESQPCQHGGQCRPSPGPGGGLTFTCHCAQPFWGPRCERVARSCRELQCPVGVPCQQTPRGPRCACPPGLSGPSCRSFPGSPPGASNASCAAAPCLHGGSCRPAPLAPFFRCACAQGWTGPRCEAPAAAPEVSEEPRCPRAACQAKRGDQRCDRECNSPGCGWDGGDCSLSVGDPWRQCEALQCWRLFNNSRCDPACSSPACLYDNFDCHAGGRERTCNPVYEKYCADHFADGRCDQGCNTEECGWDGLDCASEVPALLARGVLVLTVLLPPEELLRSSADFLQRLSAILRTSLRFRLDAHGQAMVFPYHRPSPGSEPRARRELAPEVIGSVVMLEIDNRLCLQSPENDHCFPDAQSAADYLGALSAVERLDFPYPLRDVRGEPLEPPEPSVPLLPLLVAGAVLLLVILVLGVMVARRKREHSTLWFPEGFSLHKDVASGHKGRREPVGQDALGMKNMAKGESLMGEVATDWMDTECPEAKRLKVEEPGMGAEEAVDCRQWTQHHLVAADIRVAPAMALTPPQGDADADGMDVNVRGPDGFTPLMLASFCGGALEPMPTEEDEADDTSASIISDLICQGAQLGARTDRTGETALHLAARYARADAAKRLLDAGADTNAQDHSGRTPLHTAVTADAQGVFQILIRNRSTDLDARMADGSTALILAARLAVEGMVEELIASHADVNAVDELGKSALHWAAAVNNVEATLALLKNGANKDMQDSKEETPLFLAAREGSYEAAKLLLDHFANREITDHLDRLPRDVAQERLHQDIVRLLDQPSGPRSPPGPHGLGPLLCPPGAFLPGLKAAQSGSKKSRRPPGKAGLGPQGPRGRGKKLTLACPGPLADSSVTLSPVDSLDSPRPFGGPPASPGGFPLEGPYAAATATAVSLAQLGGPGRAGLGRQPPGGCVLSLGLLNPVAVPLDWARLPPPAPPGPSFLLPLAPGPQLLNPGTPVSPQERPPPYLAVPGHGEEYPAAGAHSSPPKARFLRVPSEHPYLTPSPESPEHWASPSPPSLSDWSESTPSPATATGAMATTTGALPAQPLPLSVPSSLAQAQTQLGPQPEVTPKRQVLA
Fibroblast growth factor 10 (Homo sapiens), sequence (O15520 whole entry, looked up): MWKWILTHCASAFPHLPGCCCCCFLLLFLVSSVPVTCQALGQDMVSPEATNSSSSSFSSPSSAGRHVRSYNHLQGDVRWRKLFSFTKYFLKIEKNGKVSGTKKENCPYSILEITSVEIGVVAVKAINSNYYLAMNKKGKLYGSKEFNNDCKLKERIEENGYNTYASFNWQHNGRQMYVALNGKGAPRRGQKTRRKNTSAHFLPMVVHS

For the molecule `O=C1C2C=CC(C(O)c3cccc(O)c3)N(Nc3ccccc3F)C2C(=O)N1c1ccccc1` (stereo not given), the composite z-score in [1] is 0.788; in assay [5] it was 1.88; in [7], -0.192; in [8] it was -0.171; in [9] it was 0.552; in [10], -0.13. Moreover, the composite z-score is 1.86 in assay [11]; -0.143 in assay [12]; 0.247 in assay [13]; -0.177 in [15]; -0.127 in assay [16]; -0.175 in assay [17]. Besides, the results for the composite z-score in [18], in assay [19] and in assay [20] were 0.338, -0.128 and 0.452, respectively. Also, the z-score in [2] is -25 (active); in assay [3], -8.06 (active); in assay [4] it was -1.5 (inactive); in [6], 1.94 (inactive); in assay [14] it was -3.1 (inactive).
For the molecule `O=C1N(CCS(=O)(=O)c2ccccc2)c2ccccc2[C@@H]2OC(c3ccc(OCCCO)cc3)=N[C@]12CCS(=O)(=O)c1ccccc1`, the composite z-score in assay [1] was 1.54; in assay [5], 3.46; in assay [7], 0.471; in assay [8] it was 0.833; in assay [9], 1.14; in assay [10], -0.0333. Also, the composite z-score was 0.982 in [11]; 0.753 in assay [12]; 0.585 in [13]; 0.989 in assay [15]; 1.26 in [16]; 0.917 in [17]. In addition, the composite z-score is 1.42 in [18], 1.16 in assay [19] and 0.878 in assay [20]. For the same molecule, the z-score was 0.864 (inactive) in assay [2]; 1.78 (inactive) in assay [3]; 4.01 (inactive) in assay [4]; 0.678 (inactive) in [6]; -0.254 (inactive) in assay [14].
As to `CC1(C)OC[C@@]23C=C(Br)[C@@H](C[C@H]12)[C@@]1(CO1)C3=O`, the composite z-score in assay [1] is -0.0986; in assay [5], -0.202; in assay [7] it was -0.153; in assay [8], 0.232; in [9], 0.378; in assay [10] it was -0.109. Moreover, the composite z-score was 0.0908 in [11]; -0.123 in assay [12]; -0.567 in assay [13]; 0.447 in assay [15]; 0.691 in assay [16]; 0.376 in assay [17]. Further, the composite z-score worked out at 0.564 in assay [18], 0.356 in assay [19] and 0.174 in [20]. In addition, the z-score in assay [2] is 0.409 (inactive); in assay [3] it was -1.24 (inactive); in assay [4], 0.125 (inactive); in assay [6], -0.665 (inactive); in [14], 0.0884 (inactive).
Regarding `CCCC[C@@H]1C[C@H]1[C@@H](NC(=O)Cc1ccccc1)c1ccc(Cl)cc1`, the composite z-score in assay [1] came to 0.576; in assay [5], 3.14; in assay [7] it was 0.105; in assay [8], 1.34; in [9] it was 1.03; in assay [10] it was 0.218. In addition, the composite z-score in assay [11] was 0.906; in assay [12] it was 1.22; in [13], 1.45; in assay [15], 0.592; in assay [16], 0.937; in [17] it was 0.0572. Also, the composite z-score was 0.868 in [18], -0.946 in [19] and 0.674 in [20]. Also, the z-score in assay [2] is 0.0911 (inactive); in [3], -1.16 (inactive); in [4] it was 1.68 (inactive); in [6] it was -0.76 (inactive); in assay [14], -0.0981 (inactive).
For `CC(C)C[C@@H]1NC(=O)C([C@@H](C)OCc2ccccc2)NC(=O)[C@@]23C(=O)N[C@@H](Cc4ccccc4)C2[C@H](C)[C@@]2(C)O[C@H]2C3/C=C/CC/C=C/CNC1=O` (stereo not given in full), the composite z-score in assay [1] was 1.55; in assay [5], 1.82; in assay [7], -0.129; in [8] it was 1.18; in assay [9], 0.767; in assay [10], -0.0512. The composite z-score in [11] is 1.38; in assay [12], -0.309; in assay [13], -0.475; in assay [15], 0.699; in [16], 0.517; in assay [17], 0.432. Besides, the composite z-score is 0.721 in [18], 0.445 in [19] and 1.13 in [20]. For the same molecule, the z-score in [2] was -0.404 (inactive); in assay [3] it was -1.07 (inactive); in assay [4], -1.28 (inactive); in assay [6] it was 0.957 (inactive); in assay [14] it was -1.62 (inactive).
For the molecule `COC(=O)[C@H](Cc1ccc(O)cc1)N1CC2=CCCC=C[C@@H]2[C@H]1[C@H](O)Cc1ccccc1`, the composite z-score is 1.13 in assay [1]; 0.616 in assay [5]; -0.29 in assay [7]; 0.191 in assay [8]; -0.0213 in assay [9]; -0.112 in assay [10]. The composite z-score in [11] is 0.751; in [12], -0.301; in [13] it was -0.538; in [15] it was 0.477; in [16], -0.159; in assay [17], 0.72. The composite z-score in assay [18] was determined as 0.255; in [19], 0.0139; in assay [20], 0.493. Also, the z-score is -0.662 (inactive) in assay [2]; -2.3 (inactive) in [3]; -1.03 (inactive) in [4]; 0.65 (inactive) in assay [6]; -1.07 (inactive) in [14].
Regarding `NC(=O)NCC#Cc1ccc2c(c1)[C@]1(C(=O)N2)[C@H](C(=O)Nc2nc3ccccc3s2)[C@H]2C(=O)O[C@H](c3ccccc3)[C@H](c3ccccc3)N2[C@@H]1c1ccc(OCCO)cc1`, the composite z-score in assay [1] was -0.006; in [5], 0.963; in assay [7], -0.0616; in [8], 0.479; in [9], 0.353; in [10], -0.138. In addition, the composite z-score in [11] was -0.478; in assay [12], 0.738; in [13], 1.13; in [15] it was 0.253; in assay [16], -0.95; in [17], 0.0294. Moreover, the composite z-score in assay [18] is 0.559; in assay [19], -0.52; in assay [20], 0.765. For the same molecule, the z-score was 1.83 (inactive) in assay [2]; 1.87 (inactive) in assay [3]; 2.18 (inactive) in assay [4]; 0.976 (inactive) in assay [6]; 1.37 (inactive) in assay [14].
On to `CCOC(=O)C1=CC[C@@H](c2ccccc2)N(S(=O)(=O)c2ccc(C)cc2)[C@H]1C#N`, for which the composite z-score is 0.811 in [1]; 2.99 in assay [5]; -0.0179 in assay [7]; -0.14 in assay [8]; 0.612 in assay [9]; 0.0985 in assay [10]. The composite z-score in assay [11] was 1.54; in [12] it was 0.507; in assay [13], 0.56; in assay [15] it was 0.417; in assay [16], 0.73; in assay [17], -0.106. Moreover, the composite z-score in [18] is -0.111; in assay [19], -0.377; in [20] it was -0.0426. The z-score in [2] is 0.0536 (inactive); in assay [3], -1.06 (inactive); in assay [4], 0.281 (inactive); in assay [6], -0.121 (inactive); in assay [14], 0.705 (inactive).
As for `CCC[C@@H]1C=C(C(=O)OCC)[C@H](c2ccccc2)N1S(=O)(=O)c1ccc(C)cc1`, the composite z-score in assay [1] is 1.57; in assay [5], 0.352; in assay [7], 0.326; in assay [8], 0.0974; in [9] it was 1.08; in assay [10], 0.21. The composite z-score in [11] is 0.58; in [12] it was 0.852; in assay [13], 1.02; in [15], 0.977; in assay [16], 1.32; in [17], 0.623. The composite z-score in assay [18] is 1.25; in [19] it was 0.117; in assay [20], 0.789. For the same molecule, the z-score is 0.73 (inactive) in [2]; 1.67 (inactive) in assay [3]; 1.7 (inactive) in assay [4]; -0.209 (inactive) in assay [6]; -0.141 (inactive) in assay [14].
